# Results filed as inconclusive are left out. A call without a number means that no potency is given here. Active and inactive are the calls of the source. Unless noted, calls come from the whole dose curve; as a rule, active = well fitted curve in the direction sought with a large enough effect; inconclusive = small, poorly fitted or top-dose-only effect, or another doubt; inactive = no such curve, though single readings can be large; an effect the other way counts as inactive or inconclusive.
# Legend:
# [1] = target: Catechol O-methyltransferase (Homo sapiens) (UniProt P21964); experiment: Confirmatory Screen for Target Class Profiling of Small Molecule Inhibitors of Methyltransferases (AID 1745852); details: MTase-Glo luminescence, SAH detection, recombinant enzyme; measured here: COMT max response; stronger effect = lower value
# Sequence of Catechol O-methyltransferase (Homo sapiens) (P21964 whole entry, looked up): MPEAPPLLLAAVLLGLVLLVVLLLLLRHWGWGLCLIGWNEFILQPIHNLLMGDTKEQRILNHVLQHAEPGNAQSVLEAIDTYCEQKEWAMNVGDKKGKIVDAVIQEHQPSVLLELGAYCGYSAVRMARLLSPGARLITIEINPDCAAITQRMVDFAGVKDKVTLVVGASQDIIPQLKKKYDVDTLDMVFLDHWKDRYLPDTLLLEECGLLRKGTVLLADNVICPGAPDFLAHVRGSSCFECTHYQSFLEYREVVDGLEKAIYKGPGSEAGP
# [2] = target: Guanidinoacetate N-methyltransferase (Homo sapiens) (UniProt Q14353); experiment: as above; details: MTase-Glo luminescence, SAH detection, recombinant enzyme; activity change, negative = inhibition: at 57.3 µM (top of the series)
# [3] = target: Nicotinamide N-methyltransferase (Homo sapiens) (UniProt P40261); experiment: as above; details: MTase-Glo luminescence, SAH detection, recombinant enzyme; measured here: NNMT max response; stronger effect = lower value
# Sequence of Nicotinamide N-methyltransferase (Homo sapiens) (P40261 whole entry, looked up): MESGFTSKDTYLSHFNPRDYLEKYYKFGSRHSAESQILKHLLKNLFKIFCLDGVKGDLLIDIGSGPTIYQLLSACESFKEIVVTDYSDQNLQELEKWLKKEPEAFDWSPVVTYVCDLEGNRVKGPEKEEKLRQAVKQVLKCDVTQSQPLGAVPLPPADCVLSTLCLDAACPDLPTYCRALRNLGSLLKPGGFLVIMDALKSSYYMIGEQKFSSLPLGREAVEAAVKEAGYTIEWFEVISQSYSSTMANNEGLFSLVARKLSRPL
# [4] = target: Phenylethanolamine N-methyltransferase (Homo sapiens) (UniProt P11086); experiment: as above; details: MTase-Glo luminescence, SAH detection, recombinant enzyme; measured here: PNMT max response; stronger effect = lower value
# Sequence of Phenylethanolamine N-methyltransferase (Homo sapiens) (P11086 whole entry, looked up): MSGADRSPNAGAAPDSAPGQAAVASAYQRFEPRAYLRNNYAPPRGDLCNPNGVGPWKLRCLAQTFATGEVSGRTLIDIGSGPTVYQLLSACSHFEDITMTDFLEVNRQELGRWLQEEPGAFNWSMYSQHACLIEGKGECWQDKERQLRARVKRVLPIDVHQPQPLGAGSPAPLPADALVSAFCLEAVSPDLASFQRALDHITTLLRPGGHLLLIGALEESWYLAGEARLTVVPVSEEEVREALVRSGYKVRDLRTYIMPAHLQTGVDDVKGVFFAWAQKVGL
# [5] = S16 Schwann cell viability assay (CellTiter-Glo assay) (AID 624031); details: S16 rat Schwann cells viability, 24 h; series mostly up to 57.5 µM;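 note: cellular ATP luminescence as a viability measure; nearly all actives have a fitted effect of over 70% in size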
# Procedure, shortened: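 Native S16 rat Schwann cells in DMEM/10% FBS without phenol red were incubated overnight, then exposed to compounds for 24 h at 37 °C/5% CO2. Viability was read as ATP luminescence (CellTiter-Glo), normalized to no-cell wells and DMSO (0%).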
# [6] = S16 Schwann cell PMP22 intronic element beta-lactamase assay (AID 624044; calls by dose curve; note: nearly all actives have a fitted effect of over 15% in size); details: S16 rat Schwann cells, PMP22 element beta-lactamase FRET, 24 h; series mostly up to 38.3 µM
# Procedure, shortened: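 Beta-lactamase reporter under a PMP22 intronic regulatory element in stable S16 rat Schwann cells; 24 h compound exposure. 460 nm blue signal normalized between DMSO (0%) and potassium clavulanate, with 535 nm FRET tracking viability; curves classed by r2 and response.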
# [7] = target: Rap guanine nucleotide exchange factor 3 (Homo sapiens) (UniProt O95398); experiment: Confirmatory qHTS for antagonist of cAMP-regulated guanine nucleotide exchange factor 3 (EPAC1) (AID 1645880); details: EPAC1 Rap1B-BODIPY-GDP exchange, fluorescence; series mostly up to 115 µM; note: nearly all actives have a fitted effect of over 55% in size
# Sequence of Rap guanine nucleotide exchange factor 3 (Homo sapiens) (O95398 whole entry, looked up): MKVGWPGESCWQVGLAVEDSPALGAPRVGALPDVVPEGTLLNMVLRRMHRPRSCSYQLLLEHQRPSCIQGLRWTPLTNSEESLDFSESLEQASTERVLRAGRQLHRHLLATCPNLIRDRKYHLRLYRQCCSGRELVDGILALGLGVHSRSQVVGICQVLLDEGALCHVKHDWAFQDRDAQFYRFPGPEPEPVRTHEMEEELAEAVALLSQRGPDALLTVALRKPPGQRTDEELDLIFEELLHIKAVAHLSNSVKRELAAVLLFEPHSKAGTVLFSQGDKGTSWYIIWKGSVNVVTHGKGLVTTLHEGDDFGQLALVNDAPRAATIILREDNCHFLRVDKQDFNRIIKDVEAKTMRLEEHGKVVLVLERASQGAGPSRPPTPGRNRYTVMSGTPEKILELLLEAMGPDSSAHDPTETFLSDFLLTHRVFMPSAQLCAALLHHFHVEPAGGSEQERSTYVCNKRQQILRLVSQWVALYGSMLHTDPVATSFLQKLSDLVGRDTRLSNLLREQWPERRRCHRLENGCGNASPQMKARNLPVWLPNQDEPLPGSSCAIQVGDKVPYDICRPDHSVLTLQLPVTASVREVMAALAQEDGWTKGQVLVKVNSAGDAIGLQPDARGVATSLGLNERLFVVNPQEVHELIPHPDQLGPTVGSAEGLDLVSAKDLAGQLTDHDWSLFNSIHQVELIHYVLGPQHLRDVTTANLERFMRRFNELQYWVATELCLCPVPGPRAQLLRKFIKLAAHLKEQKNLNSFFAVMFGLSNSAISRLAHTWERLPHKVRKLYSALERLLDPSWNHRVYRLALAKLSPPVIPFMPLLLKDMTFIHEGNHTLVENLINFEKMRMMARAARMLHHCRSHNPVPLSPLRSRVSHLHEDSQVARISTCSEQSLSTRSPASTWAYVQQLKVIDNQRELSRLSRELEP
# Procedure, shortened: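 Released BODIPY-GDP fluoresces less than Rap1-bound BODIPY-GDP; the signal is followed at 480/540 nm at 5-min intervals over 30 min, after 5 min at room temperature. Reactions contain 100 nM EPAC1, 250 nM RAP1B-BODIPY-GDP and 50 uM GDP; results are normalized to ATA and DMSO.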
# [8] = target: Rap guanine nucleotide exchange factor 3 (Homo sapiens) (UniProt O95398); experiment: Confirmatory qHTS for agonist of cAMP-regulated guanine nucleotide exchange factor 3 (EPAC1) (AID 1645881); details: EPAC1 Rap1B BODIPY-GDP exchange fluorescence, 100% = cAMP control response; series mostly up to 154 µM;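 note: EPAC1 catalysed release of BODIPY-GDP from Rap1B seen as fluorescence loss; nearly all actives have a fitted effect of over 75% in size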
# [9] = target: Rap guanine nucleotide exchange factor 4 (Homo sapiens) (UniProt Q8WZA2); experiment: Confirmatory qHTS for agonist of cAMP-regulated guanine nucleotide exchange factor 4 (EPAC2) (AID 1645884); details: EPAC2 GEF activity, Rap1B-BODIPY-GDP fluorescence, percent relative to cAMP agonist control; series mostly up to 154 µM;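 note: nucleotide exchange releases bodipy-GDP from Rap1 and this lowers its fluorescence; nearly all actives have a fitted effect of over 65% in size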
# Sequence of Rap guanine nucleotide exchange factor 4 (Homo sapiens) (Q8WZA2 whole entry, looked up): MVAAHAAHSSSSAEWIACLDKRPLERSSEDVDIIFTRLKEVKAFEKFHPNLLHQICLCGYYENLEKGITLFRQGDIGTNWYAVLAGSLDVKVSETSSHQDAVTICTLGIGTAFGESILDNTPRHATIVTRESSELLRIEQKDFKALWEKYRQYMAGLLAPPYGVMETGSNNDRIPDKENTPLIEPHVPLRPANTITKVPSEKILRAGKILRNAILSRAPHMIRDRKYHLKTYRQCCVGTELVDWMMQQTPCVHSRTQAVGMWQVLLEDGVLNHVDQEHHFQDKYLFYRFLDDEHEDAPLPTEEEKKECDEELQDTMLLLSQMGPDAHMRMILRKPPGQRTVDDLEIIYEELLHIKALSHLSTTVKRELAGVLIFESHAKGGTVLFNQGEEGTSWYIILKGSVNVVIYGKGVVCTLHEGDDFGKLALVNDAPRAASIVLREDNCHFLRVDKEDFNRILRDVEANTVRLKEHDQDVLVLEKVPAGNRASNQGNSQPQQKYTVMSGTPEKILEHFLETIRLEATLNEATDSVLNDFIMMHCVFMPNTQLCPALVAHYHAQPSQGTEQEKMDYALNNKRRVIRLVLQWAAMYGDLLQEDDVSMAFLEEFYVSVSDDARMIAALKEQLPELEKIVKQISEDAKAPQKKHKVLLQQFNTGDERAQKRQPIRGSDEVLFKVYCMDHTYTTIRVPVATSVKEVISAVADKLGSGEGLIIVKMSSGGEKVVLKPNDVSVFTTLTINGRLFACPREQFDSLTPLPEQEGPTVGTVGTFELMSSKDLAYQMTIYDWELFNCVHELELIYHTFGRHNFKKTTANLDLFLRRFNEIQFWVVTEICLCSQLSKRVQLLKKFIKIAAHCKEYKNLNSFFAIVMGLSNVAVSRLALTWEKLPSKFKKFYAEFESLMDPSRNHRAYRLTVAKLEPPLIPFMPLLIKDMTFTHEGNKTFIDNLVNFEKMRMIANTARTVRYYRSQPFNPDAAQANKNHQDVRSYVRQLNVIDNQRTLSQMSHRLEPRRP
# [10] = target: Rap guanine nucleotide exchange factor 4 (Homo sapiens) (UniProt Q8WZA2); experiment: Confirmatory qHTS for antagonist of cAMP-regulated guanine nucleotide exchange factor 4 (EPAC2) (AID 1645885); details: EPAC2 Rap1B-BODIPY-GDP exchange fluorescence, biochemical; series mostly up to 114 µM; note: nearly all actives have a fitted effect of over 25% in size
# [11] = target: Rap guanine nucleotide exchange factor 3 (Homo sapiens) (UniProt O95398); experiment: Counterscreen qHTS for antagonist of cAMP-regulated guanine nucleotide exchange factor 3 (EPAC1) (AID 1645888); details: Rap1B-BODIPY-GDP nucleotide exchange, fluorescence; series mostly up to 30.8 µM
# Procedure, shortened: (§1)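 Rap1B-BODIPY-GDP 250 nM + GDP 50 uM; cpds 7-pt, final 9.74 nM–152 uM (activator mode) or from 7.32 nM upwards (inhibitor mode); RT; FI 480/540 nm at 5 and 30 min, then ± cAMP, reread.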
# [12] = target: Rap guanine nucleotide exchange factor 3 (Homo sapiens) (UniProt O95398); experiment: Counterscreen qHTS for agonist of cAMP-regulated guanine nucleotide exchange factor 3 (EPAC1) (AID 1645889); details: EPAC1 Rap1B-BODIPY-GDP exchange, fluorescence; series mostly up to 154 µM; note: nearly all actives have a fitted effect of over 40% in size
# Procedure, shortened: as §1
# [13] = Viability counterscreen for antagonist of constitutive androstane receptor (CAR) against the NCATS DSHEA and TCM libraries (AID 1794837); details: CAR reporter cell line viability counterscreen, qHTS; series mostly up to 40 µM;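 note: compound exposure lasted 24 h before viability reading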
# Procedure, shortened: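 Viability was measured by CellTiter-Fluor fluorescence (405/540 nm, 1 hr) in HepG2-CYP2B6-hCAR cells. Cells were co-treated 24 hr with 48 uM CITCO (final), antagonist mode, and test substances.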
# [14] = target: Nuclear receptor subfamily 1 group I member 3 (Homo sapiens) (UniProt Q14994); experiment: Primary qHTS for agonist of constitutive androstane receptor (CAR) against the NCATS DSHEA and TCM libraries (AID 1794839); details: CAR agonist reporter cells, qHTS luminescence, CAR antagonist co-added at 0.75 µM; series mostly up to 40 µM;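 note: HepG2 cells expressing human CAR with a CYP2B6 reporter plus PK11195 antagonist; luciferase reporter luminescence read with ONE-Glo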
# Sequence of Nuclear receptor subfamily 1 group I member 3 (Homo sapiens) (Q14994 whole entry, looked up): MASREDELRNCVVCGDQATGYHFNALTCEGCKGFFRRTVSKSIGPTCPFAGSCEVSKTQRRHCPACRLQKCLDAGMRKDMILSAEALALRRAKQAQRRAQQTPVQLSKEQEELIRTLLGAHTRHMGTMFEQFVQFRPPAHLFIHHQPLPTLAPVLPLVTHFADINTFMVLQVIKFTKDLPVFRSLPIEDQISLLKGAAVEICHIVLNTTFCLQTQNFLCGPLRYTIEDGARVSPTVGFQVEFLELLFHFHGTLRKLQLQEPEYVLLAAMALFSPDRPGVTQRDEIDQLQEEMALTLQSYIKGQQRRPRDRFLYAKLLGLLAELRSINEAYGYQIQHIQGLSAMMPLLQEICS
# Procedure, shortened: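 Agonist mode in presence of hCAR antagonist PK11195 (0.75 µM final): test substances, 24 h, 37 °C, on HepG2-CYP2B6-hCAR cells. Same-well readouts: fluorescence viability, then ONE-Glo luminescence; CITCO as reference agonist.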
# [15] = HepG2 viability counterscreen (readout 2: ATP content) against the NCATS DSHEA and TCM libraries (AID 1794840); details: ATP content luminescence; series mostly up to 27.3 µM;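 note: HepG2 cells exposed to substances for about 24 h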
# Procedure, shortened: (§2)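 Readout 1: cellular protease activity, GF-AFC substrate (25 uM final, 30 min, fluorescence 380/510 nm). Readout 2: ATP content by CellTiter-Glo luminescence after 30 min at RT. Both follow ~24 h exposure of HepG2 cells (1,000/well) to substances.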
# [16] = HepG2 viability counterscreen (readout 1: protease activity) against the NCATS DSHEA and TCM libraries (AID 1794841); details: qHTS concentration series; series mostly up to 27.3 µM;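 note: cells exposed to compounds for about 24 h before the protease read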
# Procedure, shortened: as §2
# [17] = target: Cytochrome P450 2D6 (Homo sapiens) (UniProt P10635); experiment: qHTS for inhibitors of CYP2D6 against the NCATS DSHEA and TCM libraries (AID 1919972); details: CYP2D6 enzymatic inhibition, luminescence qHTS; series mostly up to 34.1 µM
# Sequence of Cytochrome P450 2D6 (Homo sapiens) (P10635 whole entry, looked up): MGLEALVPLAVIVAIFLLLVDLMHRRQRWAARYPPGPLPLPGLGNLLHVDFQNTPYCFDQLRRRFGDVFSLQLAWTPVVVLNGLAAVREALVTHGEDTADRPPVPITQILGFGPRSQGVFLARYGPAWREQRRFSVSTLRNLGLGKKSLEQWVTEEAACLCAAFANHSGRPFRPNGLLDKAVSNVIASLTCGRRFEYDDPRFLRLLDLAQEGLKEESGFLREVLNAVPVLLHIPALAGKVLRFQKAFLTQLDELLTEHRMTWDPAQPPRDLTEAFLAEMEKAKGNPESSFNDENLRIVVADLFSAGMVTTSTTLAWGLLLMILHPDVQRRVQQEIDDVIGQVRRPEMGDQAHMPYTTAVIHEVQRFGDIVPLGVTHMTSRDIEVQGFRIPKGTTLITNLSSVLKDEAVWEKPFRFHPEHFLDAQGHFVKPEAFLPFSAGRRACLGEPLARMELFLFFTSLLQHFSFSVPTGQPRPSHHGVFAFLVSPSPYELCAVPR
# Procedure, shortened: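 qHTS, concentration–response format with most substances from 19.5 nM. CYP2D6 + pro-luciferin substrate, 15 min with compound, then 1x NADPH regen, 30–45 min RT dark. Glo detection 30 min, luminescence. Quinidine control.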
# [18] = target: Cytochrome P450 2C9 (Homo sapiens) (UniProt P11712); experiment: qHTS for inhibitors of CYP2C9 against the NCATS DSHEA and TCM libraries (AID 1919973); details: recombinant CYP2C9 enzyme activity, luminescence; series mostly up to 34.1 µM;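 note: luminogenic pro-luciferin CYP2C9 substrate turned into luciferin with NADPH regeneration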
# Sequence of Cytochrome P450 2C9 (Homo sapiens) (P11712 whole entry, looked up, canonical isoform): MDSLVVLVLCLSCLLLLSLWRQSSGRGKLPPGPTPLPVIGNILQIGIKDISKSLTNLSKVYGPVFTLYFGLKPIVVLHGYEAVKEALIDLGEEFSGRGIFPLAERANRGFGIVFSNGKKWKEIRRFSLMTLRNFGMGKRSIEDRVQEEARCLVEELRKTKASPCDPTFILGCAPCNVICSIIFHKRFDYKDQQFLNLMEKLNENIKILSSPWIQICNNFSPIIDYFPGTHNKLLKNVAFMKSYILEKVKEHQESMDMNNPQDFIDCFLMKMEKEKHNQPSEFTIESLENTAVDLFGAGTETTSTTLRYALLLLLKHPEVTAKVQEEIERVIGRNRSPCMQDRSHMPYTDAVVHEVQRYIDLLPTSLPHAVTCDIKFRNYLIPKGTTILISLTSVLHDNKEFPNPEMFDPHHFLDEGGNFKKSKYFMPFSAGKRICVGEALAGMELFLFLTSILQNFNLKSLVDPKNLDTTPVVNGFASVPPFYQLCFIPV
# Procedure, shortened: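 Isoform-specific enzyme and substrate levels; enzyme-free wells as background. Reaction: 1x NADPH regenerating system, 30-45 min, room temperature, shielded from light; luminescent detection reagent added, 30 min.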
# [19] = target: Cytochrome P450 1A2 (Homo sapiens) (UniProt P05177); experiment: qHTS for inhibitors of CYPIA2 against the NCATS DSHEA and TCM libraries (AID 1919976); details: recombinant CYP1A2 enzyme activity, luminescence; note: potency is the fitted concentration of half-maximal effect
# Sequence of Cytochrome P450 1A2 (Homo sapiens) (P05177 whole entry, looked up): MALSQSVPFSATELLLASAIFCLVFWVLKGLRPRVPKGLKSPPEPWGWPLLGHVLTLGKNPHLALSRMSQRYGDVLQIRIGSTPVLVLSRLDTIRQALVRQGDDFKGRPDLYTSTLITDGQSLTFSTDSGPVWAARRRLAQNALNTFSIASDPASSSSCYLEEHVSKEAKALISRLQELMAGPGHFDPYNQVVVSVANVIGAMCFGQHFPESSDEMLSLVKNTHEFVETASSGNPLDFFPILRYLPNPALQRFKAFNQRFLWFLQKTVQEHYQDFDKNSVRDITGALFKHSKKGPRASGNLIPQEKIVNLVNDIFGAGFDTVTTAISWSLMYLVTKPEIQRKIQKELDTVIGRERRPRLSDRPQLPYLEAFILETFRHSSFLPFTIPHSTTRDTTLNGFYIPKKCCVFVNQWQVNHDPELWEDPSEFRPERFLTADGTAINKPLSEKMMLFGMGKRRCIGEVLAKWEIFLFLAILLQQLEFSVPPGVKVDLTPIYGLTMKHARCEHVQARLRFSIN
# Procedure, shortened: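 Furafylline served as the plate control. Compounds met CYP1A2 and pro-luciferin substrate 15 min before NADPH regeneration solution (1x) was added; after 30-45 min at RT, P450-Glo reagent was added for 30 min and luminescence was measured.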
# [20] = Dual reporter qHTS for agonist of Pregnane X Receptor (hPXR) against the NCATS DSHEA and TCM libraries: Fluorescence readout (AID 1920058); details: PXR dual reporter cells; series mostly up to 40 µM
# Procedure, shortened: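 In this qHTS counter-read, reporter-bearing HepG2 cells in charcoal-stripped serum received substances for approximately 24 h before viability was assessed fluorometrically with CellTiter-Fluor.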
smiles,measurement,setting,value
COc1cc2c(NC3CCN(C4CCCCC4)CC3)nc(N3CCCN(C(C)C)CC3)nc2cc1OCCCN1CCCCC1,activity,[1],-2.63%
same,"activity change, negative = inhibition",[2],5.88%
same,activity,[3],-10.6%
same,activity,[4],-1.48%
CC(/C=C1\SC(=S)N(CC(=O)O)C1=O)=C\c1ccccc1,outcome,[5],inactive
same,outcome,[6],inactive
same,Potency,[7],inactive
same,outcome,[8],inactive
same,outcome,[9],inactive
same,Potency,[10],inactive
same,outcome,[11],inactive
same,outcome,[12],inactive
C[C@H]1[C@H](C)CC[C@]2(C(=O)O)CC[C@]3(C)C(=CC[C@@H]4[C@@]5(C)CC[C@H](O)C(C)(C)[C@@H]5CC[C@]43C)[C@H]12,outcome,[13],inactive
same,outcome,[14],inactive
same,outcome,[15],inactive
same,outcome,[16],inactive
same,Potency,[17],inactive
same,Potency,[18],inactive
same,Potency,[19],3.55 µM (active)
same,outcome,[20],inactive

# — PubChem BioAssay (NCATS)
